Results published in PubChem BioAssay (Tox21).
Records with an inconclusive call do not appear. The source made the active and inactive calls. Unless noted, calls follow the shape of the dose curve; as a rule, active = well fitted curve in the direction sought with a large enough effect in the repeat runs; inconclusive = weak or mixed curves; inactive = no such curve, though single readings can be large; an effect the other way counts as inactive or inconclusive.

What was measured:
[1] = A CellTox Green Cytotoxicity Assay to monitor cytotoxicity in HepG2 cells - 0 hour (AID 1224882); conditions: CellTox Green fluorescence; series mostly up to 76.8 µM; also: nearly all actives have a fitted effect of over 35% in size
In short: (§1)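 HepG2 cells were seeded together with the CellTox Green dye at 600 cells/well, left 5 h at 37 C/5% CO2, then given compounds in DMSO. Fluorescence from dye bound to dead-cell DNA was read repeatedly over 40 h of treatment at 37 C.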

[2] = A CellTox Green Cytotoxicity Assay to monitor cytotoxicity in HepG2 cells - 32 hour (AID 1224883); conditions: CellTox Green fluorescence; series mostly up to 76.8 µM; also: nearly all actives have a fitted effect of over 50% in size
In short: as §1

[3] = qHTS RealTime-Glo MT Cell Viability Assay in HEK293 cells - 24 hour (AID 1224886); conditions: RealTime-Glo luminescence; series mostly up to 76.8 µM; also: top concentration of the series differs between compounds; nearly all actives have a fitted effect of over 50% in size
In short: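 HEK293 cells were seeded at 600 cells/well together with NanoLuc luciferase and cell-permeant prosubstrate, preincubated 5 h at 37 C/5% CO2, then given compound in DMSO by pintool. Luminescence from viable-cell prosubstrate reduction was read repeatedly over 40 h.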

[4] = qHTS RealTime-Glo MT Cell Viability Assay in HEK293 cells - 8 hour (AID 1224887); conditions: RealTime-Glo luminescence; series mostly up to 76.8 µM; also: top concentration of the series differs between compounds; nearly all actives have a fitted effect of over 50% in size
In short: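 HEK293 cells mixed with RealTime-Glo reagents (NanoLuc plus cell-permeant prosubstrate) at 600 cells/well, preincubated 5 h at 37 C/5% CO2, then given 23 nL compound in DMSO. Nonlytic luminescence from viable cells was read at 0, 8, 16, 24, 32 and 40 h.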

[5] = qHTS RealTime-Glo MT Cell Viability Assay in HepG2 cells - 0 hour (AID 1224889); conditions: RealTime-Glo luminescence; series mostly up to 76.8 µM; also: nearly all actives have a fitted effect of over 50% in size
In short: (§2)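 HepG2 cells were seeded at 600 cells/well together with NanoLuc luciferase and a cell-permeant prosubstrate, preincubated 5 h at 37 C/5% CO2, then pin-dosed with compounds in DMSO. Nonlytic luminescence from viable cells was read at each time point.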

[6] = A CellTox Green Cytotoxicity Assay to monitor cytotoxicity in HepG2 cells - 8 hour (AID 1224890); conditions: CellTox Green fluorescence; series mostly up to 76.8 µM; also: nearly all actives have a fitted effect of over 45% in size
In short: as §1

[7] = qHTS assay to identify small molecule antagonists of the estrogen receptor alpha (ER-alpha) signaling pathway using the BG1 cell line in the presence of 0.1 nM 17-beta-estradiol - cell viability counter screen (AID 1259241); conditions: VM7Luc4E2 (BG1) viability, CellTiter-Fluor protease, 22 h, 0.1 nM estradiol agonist added; series mostly up to 92.4 µM; also: nearly all actives have a fitted effect of over 40% in size
In short: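 In this screen, hormone-deprived VM7Luc4E2 cells were seeded at 4,000 per well, dosed with compound and 0.1 nM estradiol final, and incubated 22 hr at 37C and 5% CO2; fluorogenic live-cell protease signal reported viability.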

[8] = qHTS assay to identify small molecule antagonists of the androgen receptor (AR) signaling pathway using the MDA cell line in the presence of 0.5 nM R1881 - cell viability counter screen (AID 1259242); conditions: MDA-kb2 viability, CellTiter-Fluor protease fluorescence, 16 h; series mostly up to 92.4 µM; also: nearly all actives have a fitted effect of over 45% in size
In short: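 MDA-kb2 cells (human breast carcinoma, stably carrying MMTV-luciferase reporter) were exposed to compounds with 0.5 nM R1881 (final) for 16 hr at 37C, 0% CO2; viability then read as live-cell protease fluorescence (CellTiter-Fluor, 30 min) in the same wells.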

[9] = qHTS assay to identify small molecule phospholipidosis (PLD) inducers (AID 1259344; active = well fitted curve in the direction sought with a large enough effect; an effect the other way counts as inactive or inconclusive); conditions: HepG2 phospholipidosis, LipidTOX Red imaging, 24 h; series mostly up to 38.3 µM
In short: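 Quantitative HTS in HepG2: compound plus LipidTOX Red dye for 24 h, paraformaldehyde fixation with Hoechst 33342, widefield high-content imaging; amiodarone as positive and DMSO as negative control.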

[10] = qHTS assay to identify small molecule HDAC inhibitors (AID 1259364); conditions: HCT-116 HDAC-Glo I/II luminescence, 2 h; series mostly up to 92.4 µM; also: top concentration of the series differs between compounds; nearly all actives have a fitted effect of over 45% in size
In short: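 Wild-type HCT-116 cells were plated overnight, exposed to compounds for 2 h at 37 °C, then given HDAC-Glo class I/II luminogenic reagent for 30 min at room temperature before luminescence was read.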

[11] = qHTS assay to identify small molecule HDAC inhibitors - cell viability counter screen (AID 1259365); conditions: HCT-116 viability, CellTiter-Glo ATP luminescence, 2 h; series mostly up to 92.4 µM; also: nearly all actives have a fitted effect of over 50% in size
In short: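 Measured quantity is CellTiter-Glo luminescence from wild-type HCT-116 cells after compound incubation of 2hr at 37C, 5% CO2; reagent developed 30min at room temperature.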

[12] = qHTS assay to identify small molecule agonists of the sonic hedgehog signaling (Shh) pathway - cell viability counter screen (AID 1259366); conditions: NIH/3T3 Gli1-Luc viability, CellTiter-Fluor, 24 h; series mostly up to 92.4 µM; also: nearly all actives have a fitted effect of over 50% in size
In short: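 In quantitative high-throughput format, 3T3 Gli1-Luc cells were exposed to compounds for 24hr and multiplexed for viability using CellTiter-Fluor, incubated 1hr at 37C before the fluorescence read.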

[13] = qHTS assay to identify small molecule agonists of the sonic hedgehog signaling (Shh) pathway (AID 1259368; calls by dose curve; also: nearly all actives have a fitted effect of over 15% in size); conditions: NIH/3T3 Gli1-Luc reporter, luciferase, 24 h; series mostly up to 92.4 µM
In short: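 NIH/3T3-derived 3T3Gli1-Luc cells carrying a stably integrated Gli1 response element–firefly luciferase reporter were plated, left 4 hr at 37 C, then given compounds in DMSO for 24 hr. Luminescence was read 30 min after adding luciferase reagent.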

[14] = A CellTox Green Cytotoxicity Assay to monitor cytotoxicity in HEK293 cells - 32 hour (AID 1224881); conditions: CellTox Green fluorescence; series mostly up to 76.8 µM; also: nearly all actives have a fitted effect of over 40% in size
In short: (§3)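 HEK293 cells premixed with CellTox Green dye were seeded at 600 cells/well and left 5 h at 37 C/5% CO2 before pin transfer of 23 nL compound in DMSO. Fluorescence from dye bound to dead-cell DNA was read during 40 h treatment.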

[15] = A CellTox Green Cytotoxicity Assay to monitor cytotoxicity in HEK293 cells - 8 hour (AID 1224884); conditions: CellTox Green fluorescence; series mostly up to 76.8 µM; also: nearly all actives have a fitted effect of over 35% in size
In short: as §3

[16] = qHTS RealTime-Glo MT Cell Viability Assay in HepG2 cells - 16 hour (AID 1224885); conditions: RealTime-Glo luminescence; series mostly up to 76.8 µM; also: nearly all actives have a fitted effect of over 50% in size
In short: as §2

[17] = A CellTox Green Cytotoxicity Assay to monitor cytotoxicity in HEK293 cells - 16 hour (AID 1224888); conditions: CellTox Green fluorescence; series mostly up to 76.8 µM; also: nearly all actives have a fitted effect of over 35% in size
In short: as §3

[18] = biological target: Estrogen receptor (Homo sapiens) (UniProt P03372); assay: qHTS assay to identify small molecule antagonists of the estrogen receptor alpha (ER-alpha) signaling pathway using the BG1 cell line in the presence of 0.1 nM 17-beta-estradiol (AID 1259244); conditions: VM7Luc4E2 (BG1) ERE-luciferase, antagonist mode, 0.1 nM E2, 22 h; series mostly up to 92.4 µM; also: nearly all actives have a fitted effect of over 50% in size
In short: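 VM7Luc4E2 cells (endogenous full-length ER-alpha, stable 4xERE-luciferase) were grown 5 days in phenol red-free medium with charcoal-stripped FBS, then exposed 22 h at 37C to compounds plus 0.1 nM (final) 17beta-estradiol; ONE-Glo luminescence read-out.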

[19] = qHTS assay to identify small molecule antagonists of the sonic hedgehog signaling (Shh) pathway - cell viability counter screen (AID 1259367); conditions: NIH/3T3 Gli1-Luc viability, CellTiter-Fluor, 24 h; series mostly up to 92.4 µM; also: nearly all actives have a fitted effect of over 55% in size
In short: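 Seed 3T3 Gli1-Luc cells at 2,000 per well; incubate 4 hr; add compound in DMSO, then conditioned medium; incubate at 37C with 5% CO2; add CellTiter-Fluor after 23 hr; read fluorescence 1 hr later.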

[20] = biological target: Androgen receptor (Homo sapiens) (UniProt P10275); assay: qHTS assay to identify small molecule antagonists of the androgen receptor (AR) signaling pathway using the MDA cell line in the presence of 0.5 nM R1881 (AID 1259243); conditions: MDA-kb2 MMTV-luciferase, R1881 0.5 nM, 16 h; series mostly up to 92.4 µM; also: nearly all actives have a fitted effect of over 50% in size
In short: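 MDA-kb2 human breast carcinoma cells carrying an MMTV-luciferase reporter (AR- and GR-responsive) were plated, rested 5 hr at 37C, dosed with compounds, then stimulated with 0.5 nM R1881 (final) for 16 hr; luminescence was read after ONE-Glo.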

Measured: Potency

Sequence of Estrogen receptor (Homo sapiens) (P03372 whole entry, looked up): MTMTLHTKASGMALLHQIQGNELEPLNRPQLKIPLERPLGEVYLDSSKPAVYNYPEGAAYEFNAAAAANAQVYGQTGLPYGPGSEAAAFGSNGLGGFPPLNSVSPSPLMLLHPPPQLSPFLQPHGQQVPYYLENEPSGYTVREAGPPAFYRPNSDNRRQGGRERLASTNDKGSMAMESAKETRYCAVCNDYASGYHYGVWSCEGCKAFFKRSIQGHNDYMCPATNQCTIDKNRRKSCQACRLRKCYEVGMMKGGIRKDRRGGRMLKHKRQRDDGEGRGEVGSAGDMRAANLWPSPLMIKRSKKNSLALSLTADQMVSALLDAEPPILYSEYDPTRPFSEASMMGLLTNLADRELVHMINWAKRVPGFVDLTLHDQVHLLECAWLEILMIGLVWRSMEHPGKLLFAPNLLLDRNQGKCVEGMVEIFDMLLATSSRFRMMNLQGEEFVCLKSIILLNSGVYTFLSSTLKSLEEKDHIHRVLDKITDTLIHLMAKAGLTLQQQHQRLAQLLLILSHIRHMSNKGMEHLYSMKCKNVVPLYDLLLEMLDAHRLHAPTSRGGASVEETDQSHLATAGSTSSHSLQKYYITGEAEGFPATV
Sequence of Androgen receptor (Homo sapiens) (P10275 whole entry, looked up): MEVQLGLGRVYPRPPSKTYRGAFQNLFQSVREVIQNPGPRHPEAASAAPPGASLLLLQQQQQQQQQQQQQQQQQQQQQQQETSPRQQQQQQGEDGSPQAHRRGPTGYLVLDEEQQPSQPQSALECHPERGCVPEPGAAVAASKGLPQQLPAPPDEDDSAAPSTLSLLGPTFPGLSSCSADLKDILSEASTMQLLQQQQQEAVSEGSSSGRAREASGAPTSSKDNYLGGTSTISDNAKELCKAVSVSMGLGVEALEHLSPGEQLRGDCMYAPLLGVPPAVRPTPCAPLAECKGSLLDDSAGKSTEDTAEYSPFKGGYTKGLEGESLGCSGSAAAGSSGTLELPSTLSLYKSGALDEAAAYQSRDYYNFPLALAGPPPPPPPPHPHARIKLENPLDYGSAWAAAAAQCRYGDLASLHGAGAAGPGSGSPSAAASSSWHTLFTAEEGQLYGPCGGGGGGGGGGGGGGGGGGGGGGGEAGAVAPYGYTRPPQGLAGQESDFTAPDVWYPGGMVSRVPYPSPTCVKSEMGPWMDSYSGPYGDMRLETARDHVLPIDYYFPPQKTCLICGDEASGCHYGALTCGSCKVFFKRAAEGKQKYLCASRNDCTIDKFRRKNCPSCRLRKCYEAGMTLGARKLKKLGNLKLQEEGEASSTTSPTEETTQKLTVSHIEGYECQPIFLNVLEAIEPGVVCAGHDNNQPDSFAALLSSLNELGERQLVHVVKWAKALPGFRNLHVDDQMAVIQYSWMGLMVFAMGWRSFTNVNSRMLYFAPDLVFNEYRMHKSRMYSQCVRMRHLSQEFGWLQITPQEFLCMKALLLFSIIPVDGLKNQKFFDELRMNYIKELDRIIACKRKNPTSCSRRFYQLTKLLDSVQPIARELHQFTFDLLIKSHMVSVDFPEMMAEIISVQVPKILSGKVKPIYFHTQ

CN1C(=S)CN=C(c2ccccc2)c2cc(Cl)ccc21
not listed: [14] | [15] | [16] | [17] | [18] | [19] | [20]
inactive: all other assays above

O=[N+]([O-])c1cccc2cccnc12
not listed: [1] | [7] | [9] | [20]
inactive: all other assays above

CN1CCC(N(Cc2ccccc2)c2ccccc2)CC1
not listed: [1] | [7] | [9] | [19] | [20]
inactive: all other assays above

NC(=S)C(N)=S
not listed: [9] | [14] | [17] | [20]
inactive: all other assays above

O=C1OC(CCN2CCCCC2)OC1(c1ccccc1)c1ccccc1 (centres undefined)
not listed: [1] | [9] | [12] | [15] | [19]
inactive: all other assays above

Cc1ccccc1CO[C@@H]1C[C@@]2(C(C)C)CC[C@]1(C)O2
not listed: [3] | [9] | [14] | [18] | [20]
inactive: all other assays above

CC(Cl)(Cl)[N+](=O)[O-]
not listed: [1] | [9] | [17]
inactive: all other assays above

[O]=[Cd]
not listed: [1] | [3] | [20]
inactive: all other assays above
